# Measured values taken from ChEMBL document CHEMBL1201862, “PubChem BioAssay data set” (2004).
# Among all 400,000 compounds or so, about 2,100 (0.53%) were called active. Not shown: some 14% with an inconclusive outcome. How the calls were made is not given here. The entries come from a sample that favours actives as a whole.
# Target: Ataxin-2 (Homo sapiens) (UniProt Q99700)
# Assay: qHTS for Inhibitors of ATXN expression.
# Type: functional
# Chain of Ataxin-2 (Homo sapiens) (Q99700 whole entry): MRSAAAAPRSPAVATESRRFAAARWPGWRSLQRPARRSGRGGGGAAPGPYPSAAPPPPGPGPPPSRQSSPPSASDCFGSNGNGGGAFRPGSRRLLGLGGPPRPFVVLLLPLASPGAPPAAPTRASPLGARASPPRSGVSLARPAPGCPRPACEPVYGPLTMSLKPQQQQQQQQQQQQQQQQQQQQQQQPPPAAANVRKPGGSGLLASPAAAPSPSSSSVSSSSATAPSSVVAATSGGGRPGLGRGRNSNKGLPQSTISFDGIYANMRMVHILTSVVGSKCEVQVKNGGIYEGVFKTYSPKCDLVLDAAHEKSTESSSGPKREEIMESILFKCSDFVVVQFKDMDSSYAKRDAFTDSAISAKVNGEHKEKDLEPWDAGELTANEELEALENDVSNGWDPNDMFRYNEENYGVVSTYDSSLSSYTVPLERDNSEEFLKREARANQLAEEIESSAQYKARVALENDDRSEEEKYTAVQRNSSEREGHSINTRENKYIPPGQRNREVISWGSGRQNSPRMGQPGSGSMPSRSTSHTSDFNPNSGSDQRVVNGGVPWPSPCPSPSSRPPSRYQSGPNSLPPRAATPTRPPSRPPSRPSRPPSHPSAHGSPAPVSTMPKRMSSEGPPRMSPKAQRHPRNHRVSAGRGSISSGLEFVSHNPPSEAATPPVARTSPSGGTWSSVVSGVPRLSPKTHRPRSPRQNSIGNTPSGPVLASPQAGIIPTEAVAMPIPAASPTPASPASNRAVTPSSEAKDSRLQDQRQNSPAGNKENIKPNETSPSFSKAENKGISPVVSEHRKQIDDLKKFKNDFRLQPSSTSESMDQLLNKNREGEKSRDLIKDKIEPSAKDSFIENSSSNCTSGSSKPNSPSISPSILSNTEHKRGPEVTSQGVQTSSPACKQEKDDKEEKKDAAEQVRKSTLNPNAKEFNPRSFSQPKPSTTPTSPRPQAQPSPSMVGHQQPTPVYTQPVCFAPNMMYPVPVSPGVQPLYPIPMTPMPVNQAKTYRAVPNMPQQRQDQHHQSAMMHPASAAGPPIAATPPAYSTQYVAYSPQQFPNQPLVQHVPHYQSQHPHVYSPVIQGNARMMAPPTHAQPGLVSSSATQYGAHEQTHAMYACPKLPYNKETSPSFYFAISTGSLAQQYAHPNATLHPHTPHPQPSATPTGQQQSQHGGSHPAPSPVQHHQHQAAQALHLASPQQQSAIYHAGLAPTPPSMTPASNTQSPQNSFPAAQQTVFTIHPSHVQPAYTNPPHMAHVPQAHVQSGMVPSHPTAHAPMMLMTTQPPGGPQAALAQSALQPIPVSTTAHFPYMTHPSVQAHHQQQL
row,SMILES,Potency
1,COc1ccc(C2=NN(c3ccc(C(=O)O)cc3)C(c3ccc(OC)c(OC)c3)C2)cc1 (stereo not drawn),inactive
2,COc1cc(/C=N/NC(=O)C(=O)NCc2ccco2)ccc1O,inactive
3,CCOc1cc(CNc2ccc(O)cc2)cc(Br)c1OCc1ccccc1,20 µM (active)
4,O=C/C(=C\Nc1ccc(S(=O)(=O)CCO)cc1)c1nc2cc(Cl)ccc2o1,inactive
5,CCO/C=C1/C(=O)N(c2ccc(OC)cc2)C(=O)c2ccccc21,inactive
6,COc1ccc(-c2c/c(=N\c3nc(-c4ccccc4)c(C)s3)c3ccccc3o2)cc1O,31.6 µM (active)
7,Cc1c(CN2CCCC(C(=O)Nc3cccc(-n4cccn4)c3)C2)cnn1C (stereo not drawn),inactive
8,Cn1c(-c2c(N)n(CCc3ccccc3)c3nc4ccccc4nc23)nc2ccccc21,inactive
9,Cc1cc(C(=O)c2ccc(Cl)cc2)c(NC(=O)CCl)s1,39.8 µM (active)
10,O/N=C/c1cc2ccccc2n1Cc1ccccc1F,inactive
11,CCCc1cc(=O)oc2c(C)c(O[C@@H]3O[C@H](CO)[C@@H](O)[C@H](O)[C@H]3O)ccc12,inactive
12,O=C(NCCNC1CCC(c2ccccc2)CC1)c1cccs1 (stereo not drawn),inactive
13,Cc1sc2nc3ccc(NCc4ccco4)nn3c(=O)c2c1C,inactive
14,Cc1cccc(Nc2nc(NCc3ccco3)c3ccccc3n2)c1,25.1 µM (active)
15,C=CCNC(=O)CSc1ncc2c(n1)-c1c(csc1SC)CC2,inactive
16,CC(C)(C)c1ccccc1NC(=O)c1cnn2c(C(F)F)cc(-c3ccccc3)nc12,inactive
17,O=C(CSc1cccc[n+]1[O-])c1cc(Cl)ccc1Cl,3.77 µM (active)
18,O=C(c1ccccc1)C(CCC(CN1CCOCC1)C(=O)c1ccccc1)CN1CCOCC1 (stereo not drawn),14.1 µM (active)
19,COc1cccc(Nc2nc(C(N)Cc3ccc(C(F)(F)F)cc3)cs2)n1 (stereo not drawn),31.6 µM (active)
20,OC(c1cc(C(F)(F)F)nc2c(C(F)(F)F)cccc12)C1CCCCN1 (stereo not drawn),20 µM (active)
21,CCOc1ccc(C(=O)COC(=O)Cn2[nH]c(=O)c3ccccc3c2=O)cc1,inactive

row,SMILES,Potency
1,Cc1ccccc1NC(=O)c1cc(S(=O)(=O)N2CCCCC2)ccc1N1CCOCC1,inactive
2,Oc1ccc(Br)cc1C1Nc2ccccc2S1 (stereo not drawn),inactive
3,Fc1cccc(Cc2c(-c3ccco3)nc3ccc(Cl)cn23)c1,39.8 µM (active)
4,Cc1cc(N2CCOCC2)ccc1/C=C1/SC(=O)NC1=O,inactive
5,c1ccc(CNc2nc(NCCOc3ccccc3)c3sccc3n2)cc1,22.4 µM (active)
6,O=C(Nc1ccc(F)cc1)c1sc2cc(C(F)(F)F)cnc2c1-c1cccs1,inactive
7,CCOc1cc(NC(=O)c2ccccn2)c(OCC)cc1NC(=O)c1ccc(OC)cc1,inactive
8,Cc1nnc(N/N=C/c2ccc(-c3ccc(Br)cc3)o2)n1N,inactive
9,O=C(O)c1ccc(N2C(=O)CC(SC(=NCc3ccc4c(c3)OCO4)Nc3ccc(F)cc3)C2=O)cc1 (stereo not drawn),inactive
10,O=C(CCc1ccccc1)NC(NC(=S)Nc1ccc(Cl)cc1)C(Cl)(Cl)Cl (stereo not drawn),39.8 µM (active)
11,Cc1n[nH]c(C)c1N1C(=O)c2cccc3c(Br)ccc(c23)C1=O,inactive
12,O=C1c2ccc(Cl)cc2S(=O)(=O)c2cccc(C(=O)N3CCC(Cc4ccccc4)CC3)c21,31.6 µM (active)
13,CC(=O)Nc1ccc(NC(=O)COC(=O)c2ccccn2)cc1,inactive
14,CCOC(=O)C1(Cc2cccc(Cl)c2)CCCN(C(=O)CCSC)C1 (stereo not drawn),inactive
15,COC(=O)c1cc2c(ccn2C)n1C,inactive
16,O=C(O)/C(=C\c1ccco1)NC(=O)c1ccco1,inactive
17,CC(C)c1ccc(NC2=NC(=N)c3ccccc32)cc1,39.8 µM (active)
18,CCN(CC)CCCNc1cc(C)c(C#N)c2nc3ccccc3n12,inactive
19,Cn1nc([N+](=O)[O-])nc1Sc1cccc2cccnc12,7.94 µM (active)
20,Clc1ccccc1N1CCN(Cc2ccco2)CC1,inactive
21,COCCNS(=O)(=O)c1ccc2c3c(cccc13)C(=O)N2C,inactive

row,SMILES,Potency
1,COc1c(C)cc(S(=O)(=O)NCc2ccco2)c(C)c1C,inactive
2,COc1ccc(-c2nnc(C3CCN(S(=O)(=O)c4ccccc4)CC3)o2)cc1,26.7 µM (active)
3,COc1ccc(-n2c(-c3cccc(OC)c3)nc(=S)c3c2CCCC3)cc1,25.1 µM (active)
4,O=C(COC(=O)CCSc1ccccc1Cl)NCc1ccco1,inactive
5,CN(C(=O)CN1C(=O)c2cccc(N)c2C1=O)C1CCCCC1,inactive
6,Cc1cccn2c(=O)c(C=O)c(N3CCCCC3)nc12,inactive
7,COCCN(C(=O)Cc1cccs1)C(C(=O)NCc1ccc(OC)cc1)c1ccc(C(C)C)cc1 (stereo not drawn),39.8 µM (active)
8,N#Cc1c(-c2ccccc2Cl)c2c([nH]c1=O)-c1ccccc1OC2,inactive
9,O=C1N/C(=C/c2cccn2-c2ccccc2)C(=O)N1Cc1ccc(F)cc1,inactive
10,COc1ccc(OC)c2sc(NC(=O)c3ccc(Cl)s3)nc12,inactive
11,Cc1ccc(NC(=O)CSCC(=O)OCc2cc(=O)oc3cc(O)ccc23)c(C)c1,inactive
12,O=C1c2ccccc2S(=O)(=O)c2cc(N3CCC(C(=O)N4CCCCC4)CC3)ccc21,inactive
13,Nc1ccc(SCc2nc3cccc4c3n2CCC4)cc1,inactive
14,O=C1NC[C@@H](c2ccccc2)OC(=O)[C@@H](Cc2ccc(F)cc2)CC/C=C/C[C@H]1CC(=O)N(CCO)Cc1ccccc1,28.2 µM (active)
15,CCOCCCn1c(=N)c(C(=O)NCC2CCCO2)cc2c(=O)n3cc(C)ccc3nc21 (stereo not drawn),inactive
16,CC(c1ccon1)N(C)C(=O)c1cnn(-c2ncc3c(n2)-c2ccccc2CC3)c1C1CC1 (stereo not drawn),inactive
17,Cc1nn(Cc2ccccc2Cl)c(Cl)c1/C=C/C(=O)OCC(=O)NC1CCS(=O)(=O)C1 (stereo not drawn),inactive
18,CCCc1c(-c2ccccc2Br)ncn1Cc1ccccc1OC,31.6 µM (active)
19,COCCn1c(=N)c(C(=O)NC2CCCC2)cc2c(=O)n3cc(C)ccc3nc21,inactive
20,COc1ccc(-c2cc(-c3cccs3)nc3sc(C#N)c(N)c23)cc1,inactive
21,CC[n+]1c(/C=C2/C=C(C)CC(C)(C)C2)sc2ccc(OC)cc21,39.8 µM (active)
